Test results: PubChem BioAssay AID743093 (The Scripps Research Institute Molecular Screening Center, 2013)
Out of some 150,000 compounds screened, about 100 (0.067%) were called active. This is one part of a sample in which actives are shown more often than they occur. Unmarked numbers belong to inactive results.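 How the source made its calls: active means inhibition above the mean plus 3 SD of compounds within the control limits, set per campaign (cut at about 38% in these data); inactive means the rest.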

Experiment: reduced ATP in mature Plasmodium gametocytes – ATP luminescence, HTS, primary screen (AID 743093);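 further: 0% = DMSO wells and 100% = medium only without gametocytes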
Conditions: P. falciparum stage V gametocytes, 24 h, at 10.9 µM, stronger effect = higher value
In the case of `Cc1cccc(C(=O)N2CCC(c3nc4ccccc4s3)CC2)c1`, the inhibition is reported as 13%. With `O=C(CCCCO)c1ccc(O)c(Cl)c1` the inhibition was -2.03%. Compound `C[C@@H]1NC(=O)[C@@]2(C)[C@@H](c3ccccc3)[C@H]3COc4ccccc4[C@@H]3N2C1=O` has an inhibition of -7.28%. `CC(C)(C)NC(=O)/C(=C/c1cccnc1)NC(=O)c1ccco1` showed an inhibition of -3.01%. In the case of `CC(=O)C(C)n1cnc2scc(-c3ccc(C)cc3)c2c1=O` (stereo not drawn), the inhibition is reported as 13.9%. Compound `CC(=O)Nc1ccc(NC(=O)CSc2nnnn2-c2ccccc2F)cc1` has an inhibition of -3.76%. Compound `O=C(Nc1cccc(S(=O)(=O)NC2=NCCC2)c1)C1CCCCC1` has an inhibition of -1.09%. Compound `O=S(=O)(c1ccc(Cl)cc1)N1CCCN(c2ccc(C(F)(F)F)cn2)CC1` has an inhibition of -9.4%. Compound `Cc1cccc(NC(=O)COC(=O)CCc2ccccc2)c1C` has an inhibition of -7.45%. `Cc1ccc(S(=O)(=O)N2CCN(c3ccccc3)CC2)cc1C` gave an inhibition of 0.96%. In the case of `O=C(O)c1ccccc1NC(=O)c1ccccc1-c1ccccc1C(=O)O`, the inhibition is reported as -11.4%. In the case of `CC(C)Cc1nnc(NC(=O)CCc2ccccc2)s1`, the inhibition is reported as -5.6%. `Nc1cc(N)nc(SCc2cccc(F)c2)n1` showed an inhibition of -27.3%. In the case of `NC1=NC(c2ccc([N+](=O)[O-])cc2)N(c2ccc(F)cc2)C(N)=N1` (stereo not drawn), the inhibition is reported as 9.95%. With `COc1ccc(NC(=O)c2cc(-c3ccc(C)cc3)on2)cc1` the inhibition was -2.96%. `COc1ccccc1C(=O)Nc1ccc(Nc2ccccc2)cc1` showed an inhibition of -11.9%. Compound `CCOc1cc(C)ccc1OCc1nnc(SCC(=O)Nc2cccc(C(=O)O)c2)n1-c1ccccc1` has an inhibition of 15.6%. `CCOc1ccc2ccccc2c1/C=N/NC(=O)c1c(C)cc(C)[nH]c1=O` gave an inhibition of 23.8%. Work on `CCN1N=C(c2ccccc2)CCC1=O` yielded an inhibition of -22.1%. Work on `CN(C(=O)c1cccc(NC(=O)Cc2ccc([N+](=O)[O-])cc2)c1)C1CCC1` yielded an inhibition of -9.69%. `CCN(CC)CCCNC(=S)N(CCO)Cc1cc2cc3c(cc2[nH]c1=O)OCO3` gave an inhibition of 4.58%. `CC(C)NC(=O)/C(C#N)=C\c1ccc(N(C)C)c(Br)c1` showed an inhibition of 7.74%. `CN(c1ccccn1)c1ncnc2[nH]ncc12` gave an inhibition of 2.58%. For `C/C(Cc1ccccc1)=N\NC(=O)CNC(=O)c1ccc2c(c1)OCCO2`, the inhibition was -4.02%. Compound `COc1ccc(N(CC(=O)Nc2cccc3ccccc23)S(C)(=O)=O)c(OC)c1` has an inhibition of 7.84%. Work on `CCCc1ccc(OCCNC(=O)c2ccccc2Br)cc1` yielded an inhibition of 17.8%. Compound `O=C(c1ccco1)N1CCN(CCOc2ccccc2)CC1` has an inhibition of -1.67%. Compound `Cc1c(CN2CC[C@@H](N3CCN(c4ccccn4)CC3)[C@H](O)C2)[nH]c2ccc(F)cc12` has an inhibition of -10.1%. In the case of `CCOC(=O)C1(CCOc2ccccc2)CCN(Cc2cc(OC)cc(OC)c2)CC1`, the inhibition is reported as 9.31%. With `CC(C)(C)OC(=O)Nc1ccc([C@@H](NC(=O)OC(C)(C)C)C(=O)OC(C)(C)C)cc1` the inhibition was -5.54%. Work on `Cc1ccccc1Nc1c(-c2ccccc2)nc2ncccn12` yielded an inhibition of -29.5%. `CCN(CC)S(=O)(=O)c1ccc(NC(=O)c2cnc(C)cn2)cc1` gave an inhibition of -1.77%. With `Cc1ccc(-c2ccnc3[nH]n(-c4ccccc4)c(=O)c23)cc1` the inhibition was -20.9%. `COc1ccc(Cc2cc(-c3ccc(F)cc3)n[nH]c2=O)cc1` showed an inhibition of -14.6%. For `Nc1cccnc1Sc1ccccc1`, the inhibition was -1.9%. Work on `COc1ccc(NC(=O)CS(=O)(=O)c2ccccc2)cc1` yielded an inhibition of 34.6%. In the case of `CCOc1cc(/C=C2\C(=N)N3N=C(C)SC3=NC2=O)ccc1OCCOc1ccccc1`, the inhibition is reported as -11.6%. `O=C(CCc1ccccc1)Nc1ncc([N+](=O)[O-])s1` gave an inhibition of -11.7%. `COc1ccc(CCNC(=O)Cc2ccc(C)cc2)cc1OC` gave an inhibition of -9.83%. Work on `CN(Cc1ccccc1)C(=O)c1ccc(COc2ccccc2)cc1` yielded an inhibition of -8.25%. For `CC1CCC(CN2CCN=C2N(C)C)CC1` (stereo not drawn), the inhibition was -5.33%. Work on `O=C(NC(=O)N1CCSCC1)c1c(Cl)cccc1Cl` yielded an inhibition of -10.9%. `COC(=O)c1ccc(COc2ccc(/C=N/NC(=O)C(=O)Nc3ccc(OC)cc3)cc2OC)o1` showed an inhibition of 2.74%. For `COc1ccccc1C1=CC(=O)C[C@H](c2ccc(F)cc2)C1`, the inhibition was -32.5%. In the case of `O=C(N[C@@H]1C/C=C\C[C@@H](CC(=O)N(CCO)Cc2ccccc2)C(=O)N[C@H](Cc2ccccc2)COC1=O)OCC1c2ccccc2-c2ccccc21`, the inhibition is reported as -0.76%. In the case of `Cc1ccc(S(=O)(=O)Nc2nc(C)cc(N/N=C/c3ccc(O)cc3)n2)cc1`, the inhibition is reported as 42.5% (active). `CCCNC(=S)N1CCC(NC(=O)c2ccc(OC)cc2)CC1` gave an inhibition of -3.26%. Compound `O=C(O)CCC(=O)N(Cc1ccccc1)Cc1ccccc1` has an inhibition of -4.24%. For `COc1cc(OC)c(C(=S)N2CCCC2)cc1OC`, the inhibition was -6.55%. With `O=C(COc1ccccc1)N1CCN=C1SCc1cccc(F)c1` the inhibition was 8.04%. `Cc1cc(C)n(-c2ccc(Cl)c(C(=O)O)n2)n1` showed an inhibition of 8.49%. `COc1cc(OC)cc(-c2c(-c3cccs3)c3cc(-c4ccc(OC)nc4)ccc3n2C)c1` showed an inhibition of -3.15%. For `CCn1c(SCC(=O)N/N=C/c2ccncc2)nc2ccccc21`, the inhibition was -15.2%.
